# According to publication PMC7862700, “An all-to-all approach to the identification of sequence-specific readers for epigenetic DNA modifications on cytosine”:
# Key:
# Test in all cases: DAPPL (digital affinity profiling via proximity ligation, sequencing); 10 mM Tris-HCl pH 7.5, 50 mM NaCl, 1 mM DTT, 4% glycerol, room temperature, 30 min; GST-TFs on glutathione beads, 16-mer random dsDNA library, 0.1% formaldehyde crosslink after washing; high values mean tight binding
# Conditions in all cases: protein: recombinant; tags: N-terminal GST; dsDNA, one strand shown
# FEV = target: T1, FEV (Homo sapiens, UniProt Q99581 1-238)
# T1 sequence: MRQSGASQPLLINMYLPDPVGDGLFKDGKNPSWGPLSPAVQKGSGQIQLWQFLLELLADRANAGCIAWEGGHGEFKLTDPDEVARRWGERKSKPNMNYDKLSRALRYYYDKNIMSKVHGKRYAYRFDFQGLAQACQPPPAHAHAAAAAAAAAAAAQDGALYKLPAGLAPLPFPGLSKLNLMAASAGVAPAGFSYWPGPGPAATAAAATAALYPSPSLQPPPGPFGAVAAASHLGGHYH
# Method in brief: (§1)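 A tag-only sample was pooled with DNA-barcoded human transcription factors that had been expressed in yeast as GST fusions and captured on glutathione beads. The pools were incubated for 30 min at room temperature with 200 nmole of a random double-stranded 16-mer DNA library in Tris/NaCl/DTT/glycerol buffer, then washed, crosslinked with 0.1% formaldehyde, proximity-ligated (BsaI/T4 ligase, 1 h, 37 °C), PCR-amplified and sequenced on an Illumina NextSeq500. Binding signal is each hexamer's read frequency for a factor divided by its frequency for the tag-only sample.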
# ETV5 = ETV5 (Homo sapiens, UniProt P41161 1-510)
# Method in brief: as §1
# SPIC = target: T2, SPIC (Homo sapiens, UniProt Q8N5J4 1-248)
# T2 sequence: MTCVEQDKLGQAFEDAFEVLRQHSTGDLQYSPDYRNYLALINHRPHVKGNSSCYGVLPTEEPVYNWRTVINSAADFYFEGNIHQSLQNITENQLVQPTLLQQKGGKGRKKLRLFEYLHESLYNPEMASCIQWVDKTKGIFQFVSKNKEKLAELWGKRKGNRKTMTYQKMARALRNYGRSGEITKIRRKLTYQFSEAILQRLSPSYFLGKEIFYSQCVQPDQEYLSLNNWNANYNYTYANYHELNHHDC
# Method in brief: as §1
# ELF4 = ELF4 (Homo sapiens, UniProt Q99607 1-663)
# Method in brief: as §1
# ELK4 = target: T3, ELK4 (Homo sapiens, UniProt P28324-2 1-405)
# T3 sequence: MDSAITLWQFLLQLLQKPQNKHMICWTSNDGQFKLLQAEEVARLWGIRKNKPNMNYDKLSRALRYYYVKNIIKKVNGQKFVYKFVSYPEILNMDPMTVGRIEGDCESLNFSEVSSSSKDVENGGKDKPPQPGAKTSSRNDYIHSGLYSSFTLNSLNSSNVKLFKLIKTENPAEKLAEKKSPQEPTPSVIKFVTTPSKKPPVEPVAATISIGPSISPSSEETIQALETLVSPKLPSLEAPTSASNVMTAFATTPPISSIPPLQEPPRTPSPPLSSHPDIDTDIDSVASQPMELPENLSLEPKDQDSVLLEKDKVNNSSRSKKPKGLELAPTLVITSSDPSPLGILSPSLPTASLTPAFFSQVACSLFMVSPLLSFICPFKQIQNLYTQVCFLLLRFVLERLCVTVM
# Method in brief: as §1
# ETV2 = target: T4, ETV2 (Homo sapiens, UniProt O00321 1-342)
# T4 sequence: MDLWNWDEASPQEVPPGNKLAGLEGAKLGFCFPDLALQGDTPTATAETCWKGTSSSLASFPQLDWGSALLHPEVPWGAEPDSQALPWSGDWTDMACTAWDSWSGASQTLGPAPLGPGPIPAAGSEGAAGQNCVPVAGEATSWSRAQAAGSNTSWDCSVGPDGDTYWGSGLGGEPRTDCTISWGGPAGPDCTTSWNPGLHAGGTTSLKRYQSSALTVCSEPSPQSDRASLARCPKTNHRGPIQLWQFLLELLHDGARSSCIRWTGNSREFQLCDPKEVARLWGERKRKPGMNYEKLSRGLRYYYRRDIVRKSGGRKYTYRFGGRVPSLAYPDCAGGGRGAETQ
# Method in brief: as §1
# ELF3 = target: T5, ELF3 (Homo sapiens, UniProt P78545 1-371)
# T5 sequence: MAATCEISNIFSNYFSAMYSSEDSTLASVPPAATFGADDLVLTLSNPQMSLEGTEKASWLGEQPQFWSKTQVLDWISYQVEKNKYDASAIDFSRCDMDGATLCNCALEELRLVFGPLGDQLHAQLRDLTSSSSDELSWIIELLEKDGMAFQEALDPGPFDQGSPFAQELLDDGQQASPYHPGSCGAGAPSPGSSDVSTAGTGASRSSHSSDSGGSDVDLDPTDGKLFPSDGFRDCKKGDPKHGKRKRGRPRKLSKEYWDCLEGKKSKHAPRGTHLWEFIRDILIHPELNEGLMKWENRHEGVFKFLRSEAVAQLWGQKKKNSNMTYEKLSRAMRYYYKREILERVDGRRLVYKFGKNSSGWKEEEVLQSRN
# Method in brief: as §1
# ETV1 = ETV1 (Homo sapiens, UniProt P50549 1-477)
# Method in brief: as §1
# ERF = target: T6, ERF (Homo sapiens, UniProt P50548 1-548)
# T6 sequence: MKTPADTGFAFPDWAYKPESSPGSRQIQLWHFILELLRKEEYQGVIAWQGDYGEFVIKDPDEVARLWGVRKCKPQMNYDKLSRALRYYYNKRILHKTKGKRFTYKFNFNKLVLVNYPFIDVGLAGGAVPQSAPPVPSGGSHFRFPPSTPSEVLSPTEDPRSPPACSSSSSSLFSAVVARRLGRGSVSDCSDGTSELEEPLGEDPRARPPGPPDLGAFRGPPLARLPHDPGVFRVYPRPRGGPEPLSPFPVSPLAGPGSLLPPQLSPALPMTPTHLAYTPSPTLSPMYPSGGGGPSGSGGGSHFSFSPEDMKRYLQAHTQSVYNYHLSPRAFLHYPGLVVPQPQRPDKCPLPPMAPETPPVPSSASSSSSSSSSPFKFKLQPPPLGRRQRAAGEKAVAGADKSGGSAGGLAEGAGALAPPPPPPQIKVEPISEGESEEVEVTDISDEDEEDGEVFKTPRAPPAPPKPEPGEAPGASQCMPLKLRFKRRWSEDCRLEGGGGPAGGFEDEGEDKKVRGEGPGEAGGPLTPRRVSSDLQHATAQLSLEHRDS
# Method in brief: as §1
# ETV3L = target: T7, ETV3L (Homo sapiens, UniProt Q6ZN32 1-361)
# T7 sequence: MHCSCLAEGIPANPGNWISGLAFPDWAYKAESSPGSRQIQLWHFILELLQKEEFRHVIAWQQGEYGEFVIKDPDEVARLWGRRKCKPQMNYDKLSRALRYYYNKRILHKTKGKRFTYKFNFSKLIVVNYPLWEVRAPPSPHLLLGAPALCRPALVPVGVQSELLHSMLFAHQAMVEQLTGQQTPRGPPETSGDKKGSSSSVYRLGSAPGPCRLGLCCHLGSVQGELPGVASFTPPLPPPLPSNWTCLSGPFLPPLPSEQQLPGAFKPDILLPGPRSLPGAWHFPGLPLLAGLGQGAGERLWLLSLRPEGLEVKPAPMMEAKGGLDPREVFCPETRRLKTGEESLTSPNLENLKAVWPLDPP
# Method in brief: as §1
# ETS2 = target: T8, ETS2 (Homo sapiens, UniProt P15036 1-469)
# T8 sequence: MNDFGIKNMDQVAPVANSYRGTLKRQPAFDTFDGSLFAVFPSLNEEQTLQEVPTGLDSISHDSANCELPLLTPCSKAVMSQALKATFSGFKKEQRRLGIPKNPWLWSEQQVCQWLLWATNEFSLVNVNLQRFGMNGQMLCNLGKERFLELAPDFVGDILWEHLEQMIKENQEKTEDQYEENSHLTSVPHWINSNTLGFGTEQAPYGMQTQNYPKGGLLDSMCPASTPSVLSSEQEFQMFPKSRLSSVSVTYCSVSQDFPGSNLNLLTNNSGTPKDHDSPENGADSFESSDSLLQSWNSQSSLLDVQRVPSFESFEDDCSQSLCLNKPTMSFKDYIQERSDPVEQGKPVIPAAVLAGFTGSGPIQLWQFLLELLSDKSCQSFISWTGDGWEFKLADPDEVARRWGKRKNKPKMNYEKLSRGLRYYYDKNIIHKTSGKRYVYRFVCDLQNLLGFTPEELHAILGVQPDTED
# Method in brief: as §1
# SPDEF = target: T9, SPDEF (Homo sapiens, UniProt O95238 1-335)
# T9 sequence: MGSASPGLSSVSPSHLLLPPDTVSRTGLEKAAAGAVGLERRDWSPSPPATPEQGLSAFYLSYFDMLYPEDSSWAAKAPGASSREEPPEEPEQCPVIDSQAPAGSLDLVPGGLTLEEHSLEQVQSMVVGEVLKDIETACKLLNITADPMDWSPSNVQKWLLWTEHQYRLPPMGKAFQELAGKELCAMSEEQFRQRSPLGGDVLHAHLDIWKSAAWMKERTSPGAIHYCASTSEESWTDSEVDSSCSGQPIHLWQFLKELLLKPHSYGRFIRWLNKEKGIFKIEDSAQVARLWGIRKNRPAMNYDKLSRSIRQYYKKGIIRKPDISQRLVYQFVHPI
# Method in brief: as §1
# ETV7 = target: T10, ETV7 (Homo sapiens, UniProt Q9Y603 1-341)
# T10 sequence: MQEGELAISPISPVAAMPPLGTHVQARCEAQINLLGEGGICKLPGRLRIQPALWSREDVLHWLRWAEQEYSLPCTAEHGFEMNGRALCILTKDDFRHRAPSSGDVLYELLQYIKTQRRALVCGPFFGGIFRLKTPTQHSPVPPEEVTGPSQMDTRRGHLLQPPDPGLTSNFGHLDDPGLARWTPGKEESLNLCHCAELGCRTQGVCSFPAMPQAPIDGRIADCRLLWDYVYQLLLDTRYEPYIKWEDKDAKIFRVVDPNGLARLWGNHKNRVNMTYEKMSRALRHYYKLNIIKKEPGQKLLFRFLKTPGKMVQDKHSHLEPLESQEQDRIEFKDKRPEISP
# Method in brief: as §1
# ELF5 = target: T11, ELF5 (Homo sapiens, UniProt Q9UKW6-2 1-255)
# T11 sequence: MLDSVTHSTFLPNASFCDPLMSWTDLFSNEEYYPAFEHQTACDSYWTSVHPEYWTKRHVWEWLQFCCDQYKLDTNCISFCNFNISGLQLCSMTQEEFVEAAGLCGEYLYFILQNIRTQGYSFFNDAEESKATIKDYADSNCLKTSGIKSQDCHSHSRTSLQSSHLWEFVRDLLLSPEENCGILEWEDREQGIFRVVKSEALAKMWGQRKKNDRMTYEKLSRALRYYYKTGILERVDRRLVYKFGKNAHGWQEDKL
# Method in brief: as §1
# ETV3 = target: T12, ETV3 (Homo sapiens, UniProt P41162-2 1-143)
# T12 sequence: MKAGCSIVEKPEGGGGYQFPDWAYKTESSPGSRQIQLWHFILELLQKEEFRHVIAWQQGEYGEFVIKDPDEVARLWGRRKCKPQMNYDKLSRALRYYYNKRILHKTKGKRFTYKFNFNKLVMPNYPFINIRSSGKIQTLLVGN
# Method in brief: as §1
# ETV6 = ETV6 (Homo sapiens, UniProt P41212 1-452)
# Method in brief: as §1
# Chain of ELF4 (Q99607 whole entry): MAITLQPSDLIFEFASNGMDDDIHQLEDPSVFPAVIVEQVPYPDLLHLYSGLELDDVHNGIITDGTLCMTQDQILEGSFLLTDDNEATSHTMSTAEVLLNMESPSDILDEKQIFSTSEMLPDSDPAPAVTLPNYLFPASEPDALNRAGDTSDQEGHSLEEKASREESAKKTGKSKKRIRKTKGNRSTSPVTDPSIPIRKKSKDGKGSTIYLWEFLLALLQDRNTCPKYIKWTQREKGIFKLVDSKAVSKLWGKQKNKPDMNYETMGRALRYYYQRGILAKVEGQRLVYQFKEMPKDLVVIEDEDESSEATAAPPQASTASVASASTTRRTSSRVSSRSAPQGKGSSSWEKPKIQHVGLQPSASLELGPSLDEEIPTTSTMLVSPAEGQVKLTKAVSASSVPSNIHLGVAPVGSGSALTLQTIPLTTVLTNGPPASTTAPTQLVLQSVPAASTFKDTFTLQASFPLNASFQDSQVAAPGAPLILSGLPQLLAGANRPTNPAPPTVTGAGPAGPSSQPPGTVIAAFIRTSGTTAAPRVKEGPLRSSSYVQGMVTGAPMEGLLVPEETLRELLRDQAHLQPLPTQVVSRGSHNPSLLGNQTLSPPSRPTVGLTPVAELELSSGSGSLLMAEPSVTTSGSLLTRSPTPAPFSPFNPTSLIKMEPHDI
# Chain of ETV5 (P41161 whole entry): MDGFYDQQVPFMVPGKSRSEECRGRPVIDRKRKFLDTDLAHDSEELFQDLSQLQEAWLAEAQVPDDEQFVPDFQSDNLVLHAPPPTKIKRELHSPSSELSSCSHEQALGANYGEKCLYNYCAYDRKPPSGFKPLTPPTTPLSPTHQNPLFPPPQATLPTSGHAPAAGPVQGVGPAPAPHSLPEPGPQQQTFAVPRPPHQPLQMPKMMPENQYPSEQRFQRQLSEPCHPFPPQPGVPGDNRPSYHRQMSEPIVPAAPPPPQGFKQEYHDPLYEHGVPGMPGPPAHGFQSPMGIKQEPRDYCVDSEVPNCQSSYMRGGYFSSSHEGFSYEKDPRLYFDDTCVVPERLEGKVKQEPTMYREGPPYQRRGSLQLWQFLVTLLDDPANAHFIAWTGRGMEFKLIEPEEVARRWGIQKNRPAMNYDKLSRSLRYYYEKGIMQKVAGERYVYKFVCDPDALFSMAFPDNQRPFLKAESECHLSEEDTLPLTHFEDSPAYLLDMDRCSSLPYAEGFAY
# Chain of ETV1 (P50549 whole entry): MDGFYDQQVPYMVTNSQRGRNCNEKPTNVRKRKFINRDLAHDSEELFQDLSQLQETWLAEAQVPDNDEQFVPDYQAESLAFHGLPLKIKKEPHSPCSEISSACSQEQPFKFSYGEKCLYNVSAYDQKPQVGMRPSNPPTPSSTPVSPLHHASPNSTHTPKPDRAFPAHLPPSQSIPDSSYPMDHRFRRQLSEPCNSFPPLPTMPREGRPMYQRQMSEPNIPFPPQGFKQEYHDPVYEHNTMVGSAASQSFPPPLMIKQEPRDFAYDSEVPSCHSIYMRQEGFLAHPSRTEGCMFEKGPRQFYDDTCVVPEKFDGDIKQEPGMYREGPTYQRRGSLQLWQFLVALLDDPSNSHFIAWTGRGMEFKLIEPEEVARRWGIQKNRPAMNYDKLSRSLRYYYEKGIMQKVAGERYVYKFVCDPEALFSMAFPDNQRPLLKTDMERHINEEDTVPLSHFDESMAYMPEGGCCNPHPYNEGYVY
# Chain of ETV6 (P41212 whole entry): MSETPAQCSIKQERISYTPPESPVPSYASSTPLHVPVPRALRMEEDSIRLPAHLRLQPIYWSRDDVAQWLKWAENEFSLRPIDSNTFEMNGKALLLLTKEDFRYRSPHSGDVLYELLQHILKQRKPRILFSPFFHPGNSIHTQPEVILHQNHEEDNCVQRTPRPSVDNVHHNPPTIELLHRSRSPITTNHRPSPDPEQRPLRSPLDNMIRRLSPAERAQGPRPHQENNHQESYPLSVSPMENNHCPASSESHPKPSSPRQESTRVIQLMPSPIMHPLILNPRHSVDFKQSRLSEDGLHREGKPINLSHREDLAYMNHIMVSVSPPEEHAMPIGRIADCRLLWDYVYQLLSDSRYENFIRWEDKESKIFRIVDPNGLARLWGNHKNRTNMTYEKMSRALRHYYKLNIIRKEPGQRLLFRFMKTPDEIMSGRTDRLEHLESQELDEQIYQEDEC
sequence,measurement,setting,value
ATACGG,binding signal,FEV,"1.16 fold enrichment (6-mer frequency, TF over GST control)"
same,binding signal,ETV5,"1.25 fold enrichment (6-mer frequency, TF over GST control)"
same,binding signal,SPIC,"1.2 fold enrichment (6-mer frequency, TF over GST control)"
same,binding signal,ELF4,"1.2 fold enrichment (6-mer frequency, TF over GST control)"
same,binding signal,ELK4,"1.03 fold enrichment (6-mer frequency, TF over GST control)"
same,binding signal,ETV2,"1.22 fold enrichment (6-mer frequency, TF over GST control)"
same,binding signal,ELF3,"1.25 fold enrichment (6-mer frequency, TF over GST control)"
same,binding signal,ETV1,"1.21 fold enrichment (6-mer frequency, TF over GST control)"
same,binding signal,ERF,"1.28 fold enrichment (6-mer frequency, TF over GST control)"
same,binding signal,ETV3L,"1.15 fold enrichment (6-mer frequency, TF over GST control)"
same,binding signal,ETS2,"1.22 fold enrichment (6-mer frequency, TF over GST control)"
same,binding signal,SPDEF,"1.31 fold enrichment (6-mer frequency, TF over GST control)"
same,binding signal,ETV7,"1 fold enrichment (6-mer frequency, TF over GST control)"
same,binding signal,ELF5,"1.32 fold enrichment (6-mer frequency, TF over GST control)"
same,binding signal,ETV3,"1.31 fold enrichment (6-mer frequency, TF over GST control)"
same,binding signal,ETV6,"1.18 fold enrichment (6-mer frequency, TF over GST control)"
CACATC,binding signal,FEV,"1.71 fold enrichment (6-mer frequency, TF over GST control)"
same,binding signal,ETV5,"1.5 fold enrichment (6-mer frequency, TF over GST control)"
same,binding signal,SPIC,"1.31 fold enrichment (6-mer frequency, TF over GST control)"
same,binding signal,ELF4,"1.36 fold enrichment (6-mer frequency, TF over GST control)"
same,binding signal,ELK4,"1.45 fold enrichment (6-mer frequency, TF over GST control)"
same,binding signal,ETV2,"1.44 fold enrichment (6-mer frequency, TF over GST control)"
same,binding signal,ELF3,"1.34 fold enrichment (6-mer frequency, TF over GST control)"
same,binding signal,ETV1,"1.38 fold enrichment (6-mer frequency, TF over GST control)"
same,binding signal,ERF,"1.39 fold enrichment (6-mer frequency, TF over GST control)"
same,binding signal,ETV3L,"1.41 fold enrichment (6-mer frequency, TF over GST control)"
same,binding signal,ETS2,"1.38 fold enrichment (6-mer frequency, TF over GST control)"
same,binding signal,SPDEF,"2.09 fold enrichment (6-mer frequency, TF over GST control)"
same,binding signal,ETV7,"1.38 fold enrichment (6-mer frequency, TF over GST control)"
same,binding signal,ELF5,"1.42 fold enrichment (6-mer frequency, TF over GST control)"
same,binding signal,ETV3,"1.49 fold enrichment (6-mer frequency, TF over GST control)"
same,binding signal,ETV6,"1.5 fold enrichment (6-mer frequency, TF over GST control)"
